Assay outcomes deposited in PubChem by National Center for Advancing Translational Sciences (NCATS).
Hits are enriched below; roughly 11% of the tested compounds scored in any of these assays.
HPGD inh = qHTS Assay for Inhibitors of HPGD (15-Hydroxyprostaglandin Dehydrogenase) | 15-hydroxyprostaglandin dehydrogenase [NAD(+)] (Homo sapiens), P15428 | purified HPGD, NADH fluorescence kinetic, PGE2 substrate | Potency, µM, for inactives: top-dose activity change, negative = inhibition, actives largely listed as inhibitors | 150,000 compounds, 4.3% hits | AID 894, 2007; further: potency means the concentration at half of the fitted maximal effect
Target sequence (P15428 whole entry, looked up): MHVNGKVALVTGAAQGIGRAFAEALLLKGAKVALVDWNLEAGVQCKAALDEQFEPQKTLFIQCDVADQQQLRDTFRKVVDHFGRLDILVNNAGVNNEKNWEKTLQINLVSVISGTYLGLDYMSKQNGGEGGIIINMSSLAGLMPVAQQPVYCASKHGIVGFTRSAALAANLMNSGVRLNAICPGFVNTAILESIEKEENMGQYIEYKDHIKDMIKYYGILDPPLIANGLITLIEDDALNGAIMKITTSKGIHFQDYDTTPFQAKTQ
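NADH formation kinetics: reaction with 30 uM PGE2 and 1 mM NAD+ (final), 20 nM enzyme, Tris-HCl pH 8 with Tween 20, after 15 min compound preincubation at room temperature. Fluorescence change, last versus first of five reads.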
PNC inhibitor = High Content Assay for Compounds that inhibit the Assembly of the Perinucleolar Compartment; PC3M PTB-GFP, PNC prevalence imaging, 16 h; stronger effect = lower value; activity change (PNC), negative = inhibition, % at 10 µM; 140,000 compounds, 3.1% hits; AID 2417, 2010;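 active means readout at or below -70, meaning at least 70% loss of cells showing the perinucleolar compartment, a nuclear body marking cancer cells; inconclusive means readout between -30 and a set limit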;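 further: plate controls were DMSO wells for no effect and camptothecin positive control wells for full effect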
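PC3M cells stably expressing PTB-GFP, 750–1000 cells/well, treated 16 h at 37 °C with compound (23 nl of library stock), in duplicate. After paraformaldehyde fixation and Hoechst stain, imaged at 20x; PNC prevalence scored by image analysis.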
NPSR antagonist = qHTS Assay for Antagonists of the Neuropeptide S Receptor: cAMP Signal Transduction | Potency, µM (top dose mostly 38.3 µM), inactives show top-dose activity change, negative = inhibition, hits mostly inhibitors | AID 1461, 2008 | CHO-NPSR cells, cAMP TR-FRET, antagonist mode | 220,000 compounds, 1% hits; active means well fitted curve in the direction sought with a large enough effect; inconclusive means small, poorly fitted or top-dose-only effect, or another doubt; inactive means no such curve, though single readings can be large; an effect the other way counts as inactive or inconclusive; further: potency means the concentration at half of the fitted maximal effect; nearly all actives have a fitted effect of over 50% in size
ALDH1A1 inh = qHTS Assay for Inhibitors of Aldehyde Dehydrogenase 1 (ALDH1A1); 220,000 compounds, 7.3% hits; Aldehyde dehydrogenase 1A1 (Homo sapiens), P00352; Potency, µM (highest dose often 75.3 µM), for the others: at the highest dose activity, negative = inhibition, most hits filed as inhibitors; Purified ALDH1A1, NADH fluorescence, propionaldehyde substrate;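 further: potency means the concentration at half of the fitted maximal effect; plate controls were no enzyme wells and a reference inhibitor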
Target sequence (P00352 whole entry, looked up): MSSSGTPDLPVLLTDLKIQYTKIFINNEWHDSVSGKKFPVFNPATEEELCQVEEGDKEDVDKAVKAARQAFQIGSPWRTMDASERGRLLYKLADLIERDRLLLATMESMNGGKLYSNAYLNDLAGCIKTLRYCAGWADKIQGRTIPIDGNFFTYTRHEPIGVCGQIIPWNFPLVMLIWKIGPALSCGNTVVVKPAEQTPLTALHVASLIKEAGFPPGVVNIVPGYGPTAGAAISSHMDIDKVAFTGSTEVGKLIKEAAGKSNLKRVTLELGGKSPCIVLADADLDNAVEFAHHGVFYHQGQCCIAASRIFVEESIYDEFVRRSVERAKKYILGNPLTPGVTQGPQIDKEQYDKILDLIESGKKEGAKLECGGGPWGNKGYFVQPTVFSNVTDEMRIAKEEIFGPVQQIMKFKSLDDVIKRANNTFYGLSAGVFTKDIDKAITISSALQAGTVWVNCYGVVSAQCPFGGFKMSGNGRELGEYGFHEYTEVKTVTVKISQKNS
IMPase inh = qHTS Assay for Identifying the Cell-Membrane Permeable IMPase Inhibitors | CHO-M1 cells, IP1 accumulation, HTRF TR-FRET ratio | inhibition (IP1 accumulation), % at 46.1 µM | 120,000 tested, under 10 active | AID 901, 2007; active means well fitted curve in the direction sought with a large enough effect in the signal ratio, not every such curve was filed as active; inconclusive means small, poorly fitted or top-dose-only effect, or a change in a side signal; inactive means no such curve, though single readings can be large or run the other way; the % refers to the signal ratio;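 further: cells stimulated with carbachol in lithium chloride buffer; plate controls were DMSO basal wells for no effect and reference inhibitor wells for full effect; higher means more IMPase inhibition seen as more IP1 and lower FRET ratio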
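Measured: the HTRF emission ratio (665/620 nm) plus the 620 nm donor channel, each fitted to the Hill equation to give AC50. Cells were CHO-M1 given compounds up to 46 uM and a 30 min carbachol stimulation at 37C.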
IMPase Li inh = qHTS Assay for Identifying the Cell-Membrane Permeable IMPase Inhibitors: Potentiation with Lithium. CHO-M1 cells, IP1 TR-FRET (IP-One), carbachol + lithium. Potency, µM (top dose mostly 59.4 µM), inactives show at the top dose activity, negative = IMPase inhibition, actives largely listed as inhibitors. 210,000 compounds, 0.35% hits; active means well fitted curve in the direction sought with a large enough effect; inconclusive means small, poorly fitted or top-dose-only effect, or another doubt; inactive means no such curve, though single readings can be large; an effect the other way counts as inactive or inconclusive;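 further: IP1 builds up when IMPase is blocked and the TR-FRET signal falls; potency means the concentration at half of the fitted maximal effect; plate controls were basal vehicle for no effect and high inhibitor control for full effect; nearly all actives have a fitted effect of over 50% in size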
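Test compounds were applied to CHO-M1 cells previously cultured for 16–30 h at 2000 per well. A small lithium amount accompanied them; after 30 min at 37C, IP1 was quantified by TR-FRET.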
* = called active by the depositor; ? = inconclusive; · = no result shown; [ ] = dose if it differs, or a comment. Unless noted, the call rests on the fitted dose curve; in most records, active means well fitted inhibition curve with a large enough effect (not every such curve was filed as active); inconclusive means small, poorly fitted or top-dose-only effect, or another doubt; inactive means no such curve, though single readings can be large or run the other way. Unless noted, on the % scale 0 is the no-effect control and ±100 the full control effect.

SMILES	HPGD inh	PNC inhibitor	NPSR antagonist	ALDH1A1 inh	IMPase inh	IMPase Li inh
CCN(CC)c1ccc(C=Nc2ccc(C)cc2C)c(O)c1	·	·	-5.1%	20µM*	·	5.5%
COc1ccc(-c2ccc(C(=O)O)c(=O)[nH]2)cc1	·	·	-9.0%	?	·	3.16µM*
COc1ccc(OCCNS(=O)(=O)c2ccc3oc4ccccc4c3c2)cc1	-21.0%	10.4	-17.3%[46.1 µM]	4.3%	2.6	4.8%[38.3 µM]
Cc1ccc(C(=O)NNC(=S)Nc2cccc3ccccc23)s1	·	?	-19.5%[46.1 µM]	1.3%	?	·
CC(=O)Nc1cccc(NC(=O)C2CCCN2C(=O)Nc2ccc(Cl)cc2)c1 (centres undefined)	-3.0%	40.3	6.7%[46.1 µM]	1.6%	2.4	32.1%[38.3 µM]
Cc1ccc(/C=C2\Oc3c(ccc(O)c3CN3CCN(C)CC3)C2=O)cc1	·	·	7.94µM*	-2.1%	·	4.2%
C=CCc1cccc(/C=N/NC(=O)CNc2cccc3ccccc23)c1O	-25.3%	-84.1*	-19.2%	?	·	17.2%
COC(=O)[C@H](CCSC)NC(=O)N1CCN(c2cccc(C(F)(F)F)c2)CC1	-2.4%	12.4	-17.8%[46.1 µM]	8.4%	5.7	3.9%[38.3 µM]
O=C(C1CCC(CNS(=O)(=O)c2cccc3cccnc23)CC1)N1CCCC1 (centres undefined)	6.31µM*	?	0.2%	-8.3%	3.3	7.0%
COc1ccc(CCNC(=O)/C=C/C(=O)O)cc1OC	·	·	16.6%	25.1µM*	·	-4.9%
CCCCc1ccc(/C=C2\C(=O)c3ccccc3C(O)=C2C(=O)OCC)cc1	8.91µM*	42.5	?	?	19.0	8.8%
COc1ccc(Cl)cc1Nc1cc(C)nc2nc(C)nn12	3.55µM*	26.2	17.3%	-2.7%	·	-0.5%
O=C(NCc1ccco1)c1nnc(Cc2ccc(Cl)cc2)o1	-19.6%	12.6	-17.7%[46.1 µM]	-3.3%	7.4	-0.7%[38.3 µM]
Cc1nn(-c2ccccc2)c(C)c1[N+](=O)[O-]	·	·	9.5%	8.0%	·	6.2%
O=C(N/N=C/c1ccc(N2CCOCC2)cc1)c1ccc(NS(=O)(=O)c2cccs2)cc1	·	·	-8.2%	?	·	-23.5%
Cc1ccc(N2C(N)=C(C#N)C3(C(=O)N(C)c4ccccc43)C3=C2CC(C)(C)CC3=O)cc1Cl (centres undefined)	-15.4%	?	-13.1%[46.1 µM]	10.5%	1.4	36.6%[38.3 µM]
C=CCn1c(SCC(=O)NCc2ccc3c(c2)OCO3)nnc1-c1cccnc1	·	·	30.1%	4.2%	·	-3.1%
CCSc1n[nH]c(=S)s1	·	·	1.4%	1.78µM*	·	-10.0%
O=C(C1CCN(C2CC(=O)N(c3cccc(Cl)c3)C2=O)CC1)N1CCCCCC1 (centres undefined)	-10.3%	-24.5	-2.4%[46.1 µM]	20µM*	0.4	17.1%[38.3 µM]
Cc1ccccc1C(=O)c1c[nH]c(C(N)=O)c1	-17.2%	-17.1	2.8%[46.1 µM]	7.94µM*	6.2	11.6%[38.3 µM]
CS(=O)(=O)n1nc(OC(=O)c2cccs2)cc1N	·	·	-22.1%	-3.8%	·	5.9%
C/C(=N/OCc1ccc(Br)cc1)c1ccccn1	·	·	-15.6%	3.7%	·	-1.7%
CCOC(=O)C1=C(N)OC2=C(C(=O)CC(C)(C)C2)C1c1ccccc1OC (centres undefined)	·	·	-31.6%	6.2%	·	7.1%
CC1(C)CC(=O)C2=C(C1)OC(/N=C/N1CCOCC1)=C(C#N)C2c1ccccc1 (centres undefined)	-24.3%	20.3	-10.9%[46.1 µM]	?	-2.8	7.7%[38.3 µM]
Cc1ccc(CN2C(=O)C3CCCN3c3ccc(S(=O)(=O)N4CCOCC4)cc32)cc1 (centres undefined)	-12.4%	5.3	-1.5%[46.1 µM]	14.1µM*	?	-5.6%[38.3 µM]
SMILES	HPGD inh	PNC inhibitor	NPSR antagonist	ALDH1A1 inh	IMPase inh	IMPase Li inh
CCOc1ccc(Br)cc1S(=O)(=O)NCc1ccc(S(N)(=O)=O)cc1	·	·	-6.6%	18.3%	·	7.8%
COc1ccc(C(=O)COC(=O)CCN2C(=O)C3C4CC(C(Br)C4Br)C3C2=O)cc1 (centres undefined)	-10.4%	35.0	-7.5%[46.1 µM]	-4.7%	4.5	-1.5%[38.3 µM]
NC1=NC(=O)CC(C(=O)NCc2ccccc2)S1 (centres undefined)	-2.4%	-10.9	-18.8%[46.1 µM]	17.8µM*	-6.2	-0.8%[38.3 µM]
CCOc1ccc(NC(=O)Cn2c(=O)n(Cc3ccc(C(=O)NCc4ccc(C)cc4)cc3)c(=O)c3ccccc32)cc1	·	·	·	·	-6.8	·
Cc1cccn2c(CN(C)CCC3CCCCO3)c(C(=O)N3CCCCC3)nc12 (centres undefined)	·	·	-13.7%	3.16µM*	·	24.9%
CCOC(=O)C(CC)Sc1nc2c(c(=O)[nH]c(=O)n2C)n1CCc1ccccc1 (centres undefined)	22.4µM*	-6.2	-28.2%[46.1 µM]	11.2µM*	1.0	-9.9%[38.3 µM]
Cc1cc(C(=O)Nc2sc(C)c(C)c2C#N)no1	-3.6%	?	-0.5%[46.1 µM]	12.6µM*	3.6	25.3%[38.3 µM]
O=[N+]([O-])c1ccc(Cl)c(/C=N/n2c(C3CCCCC3)n[nH]c2=S)c1	0.631µM*	-18.9	-7.8%[46.1 µM]	?	3.4	-7.7%[38.3 µM]
Cn1cc([N+](=O)[O-])c(C(=O)Nc2cc(Oc3cccnc3)cc([N+](=O)[O-])c2)n1	-7.1%	?	-8.8%[46.1 µM]	12.6µM*	1.1	-16.2%[38.3 µM]
N=C1N(/N=C/c2ccccc2)C(=Nc2ccccc2)C(=S)N1c1ccccc1	-21.4%	-100.0*	-17.8%[46.1 µM]	?	-2.9	10.9%
O=C1NC2(CCCCC2)Oc2ccccc21	-11.8%	27.9	7.4%[46.1 µM]	15.8µM*	-5.2	23.4%[38.3 µM]
Cc1csc(NC(=O)c2cncc(Br)c2)n1	·	·	2.7%	6.0%	·	-6.7%
Cc1c(NC(=O)CN2C(=O)NC(CCc3ccccc3)C2=O)c(=O)n(-c2ccccc2)n1C (centres undefined)	·	·	2.5%	7.2%	·	-13.8%
Cc1ccc(CN2CCN(/N=C/c3ccc(C(=O)O)cc3)CC2)cc1	-22.1%	61.0	-25.6%[46.1 µM]	-10.0%	5.1	-0.9%
Fc1ccc(CSc2nc3ncccc3[nH]2)cc1	-22.5%	28.1	?	-11.8%	-9.3	7.6%[38.3 µM]
COCCOC(=O)c1nccnc1C(=O)Nc1ccc(S(=O)(=O)N2CCOCC2)cc1	·	·	17.4%	·	·	·
COc1ccc(C(=O)C2CCCN(C(=O)c3cc(C)nc(C)n3)C2)cc1OC (centres undefined)	·	·	-7.0%	?	·	7.2%
Cc1ccc(Cn2nnnc2CN2CCC(O)(c3cccnc3)CC2)cc1	·	·	9.8%	?	·	6.3%
